Test results: PubChem BioAssay AID651650 (Sanford-Burnham Center for Chemical Genomics, 2012)

What follows are molecules tested against Neuropilin-1 (Homo sapiens) (UniProt O14786) (assay: NRP-1 b1b2 CendR peptide binding inhibitors, dose response, biochemical, FP and AlphaScreen panel (AID 651650)). Conditions: NRP-1 b1b2 / RPARPAR peptide binding, FP or AlphaScreen; run 1, at 100 µM (top of the series).
Sequence of Neuropilin-1 (Homo sapiens) (O14786 whole entry, looked up): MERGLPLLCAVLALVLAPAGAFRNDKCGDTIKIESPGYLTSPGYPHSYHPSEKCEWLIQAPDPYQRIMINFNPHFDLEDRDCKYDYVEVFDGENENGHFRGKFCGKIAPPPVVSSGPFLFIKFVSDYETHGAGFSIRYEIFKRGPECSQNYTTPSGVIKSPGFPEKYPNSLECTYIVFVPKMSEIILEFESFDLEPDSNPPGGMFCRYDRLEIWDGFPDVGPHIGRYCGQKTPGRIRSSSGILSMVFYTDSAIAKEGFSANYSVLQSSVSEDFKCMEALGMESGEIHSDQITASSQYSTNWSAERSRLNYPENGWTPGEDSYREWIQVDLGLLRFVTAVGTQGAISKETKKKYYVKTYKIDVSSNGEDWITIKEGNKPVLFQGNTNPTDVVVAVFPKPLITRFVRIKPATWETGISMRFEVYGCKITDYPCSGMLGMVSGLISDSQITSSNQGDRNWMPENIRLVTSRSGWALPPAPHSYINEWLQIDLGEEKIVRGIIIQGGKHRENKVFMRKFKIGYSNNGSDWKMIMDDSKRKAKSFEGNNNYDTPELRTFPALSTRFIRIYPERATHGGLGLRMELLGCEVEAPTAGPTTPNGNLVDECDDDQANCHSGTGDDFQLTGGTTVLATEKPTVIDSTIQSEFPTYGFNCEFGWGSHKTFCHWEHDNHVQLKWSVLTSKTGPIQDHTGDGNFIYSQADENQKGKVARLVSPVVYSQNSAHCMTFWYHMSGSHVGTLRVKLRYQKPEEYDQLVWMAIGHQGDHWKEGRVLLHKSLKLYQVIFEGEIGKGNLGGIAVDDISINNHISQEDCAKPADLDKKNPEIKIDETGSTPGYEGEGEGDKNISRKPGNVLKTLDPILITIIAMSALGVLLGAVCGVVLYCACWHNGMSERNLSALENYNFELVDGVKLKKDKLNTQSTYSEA
`Cn1c(SCc2nc3ccccc3s2)nnc1-c1cccs1` gave an inhibition of 65.1%.
`CCOC(=O)Cc1cnc(NC(=O)NC(C(=O)OCC)(c2ccccc2)C(F)(F)F)s1` (stereo not drawn) gave an inhibition of 99.2%.
Work on `CCCNC(=S)Nc1cccc(C(F)(F)F)c1` yielded an inhibition of -8.06%.
With `CC1CCC(NC(=O)CSc2nncn2C)CC1` (stereo not drawn) the inhibition was 19.2%.
In the case of `CCOC(=O)[C@@H]1[C@H]2COc3ccccc3[C@@H]2N2C(=O)N(c3ccc(Cl)cc3)C(=O)[C@]12C`, the inhibition was 48.8%.
`CC(C)(C)C(=O)COC(=O)c1cc(-c2ccncc2)nc2ccccc12` was tested, and the inhibition was 19.4%.
`NS(=O)(=O)c1cccnc1Nc1cccc(Cl)c1Cl` was tested, and the inhibition was 14.4%.
`O=C(NCc1ccccc1)C(c1cccnc1)N(C(=O)c1ccccn1)c1ccccc1F` (stereo not drawn) was tested, and the inhibition was 43.9%.
For `COc1cccc(OCC(=O)NNC(=S)Nc2ccc(Cl)cc2Cl)c1`, the inhibition was 27.2%.
With `c1ccc2c(c1)CCCN2Cc1nnnn1CC1CCCO1` (stereo not drawn) the inhibition was 48.9%.
`Nc1ncnc2[nH]c(=S)[nH]c12` gave an inhibition of -4.05%.
`Cc1ccc(C(=O)NCCCc2ccccc2)c(C)c1` showed an inhibition of 37.1%.
Work on `Cc1ccc(C)c(-n2c(SCC(=O)NC(C(=O)O)C(C)C)nnc2-c2cccc(Cl)c2)c1` (stereo not drawn) yielded an inhibition of 46.2%.
Work on `COc1cc(OC)nc(NC(=O)COC(=O)c2cccc(Cl)c2)n1` yielded an inhibition of 98.8%.
In the case of `Cc1cccc(-c2noc(CSc3ccccc3)n2)c1`, the inhibition was 0.214%.
Work on `O=C(O)c1cccc(N2C(=O)c3cc([N+](=O)[O-])cc4cc([N+](=O)[O-])cc(c34)C2=O)c1` yielded an inhibition of 32.7%.
With `CCN(CC)C(=O)C1CCCN(C(=O)Nc2ccc3nsnc3c2)C1` (stereo not drawn) the inhibition was 21.5%.
`CC(CN1CCCCC1)OC(=O)c1ccc(Cl)cc1Cl` (stereo not drawn) showed an inhibition of 30.1%.
`Cc1cnccc1CNC(=O)CC1C(=O)NCCN1CC(C)(C)C` (stereo not drawn) was tested, and the inhibition was 57.6%.
With `Cn1c(=O)c2[nH]c(COc3ccccc3)nc2n(C)c1=O` the inhibition was 16.6%.
In the case of `COc1ccccc1N1CCN(C(=O)C2c3ccccc3Oc3ccccc32)CC1`, the inhibition was 38.7%.
In the case of `CCOC(=O)C1CCN(S(=O)(=O)c2ccc3c(c2)CCN3C(=O)C2CCC2)CC1`, the inhibition was 6.43%.
`O=C(Nc1cc(C(F)(F)F)ccc1N1CCCC1)C1CC(=O)N(Cc2ccccc2)C1` (stereo not drawn) was tested, and the inhibition was 2.78%.
With `Cc1cccc(N(CC(=O)NC2CCCC2)C(=O)CS(=O)CC(=O)Nc2ccc3c(c2)OCO3)c1C` (stereo not drawn) the inhibition was 49%.
Work on `COc1cccc(-c2ccc3c(c2)N(Cc2ccccc2OC)C(=O)C(C)S3)c1` (stereo not drawn) yielded an inhibition of -18.6%.
`O=C(CSC1CN(C(c2ccccc2)c2ccccc2)C1)N/N=C/c1ccccc1` showed an inhibition of 53.3%.
Work on `Cc1ccc(C(=O)N/C(=C\c2ccc(-c3ccccc3[N+](=O)[O-])o2)C(=O)NCCCN2CCOCC2)cc1` yielded an inhibition of 13.2%.
`CCOc1ccc(C2CC(c3ccc(CC)cc3)n3nc(N)nc3N2)cc1` (stereo not drawn) gave an inhibition of 4.44%.
`CCOc1c2ccc(C(=O)NCCc3cccs3)cc2nn1CC` was tested, and the inhibition was -5.4%.
For `CC(=O)C(C(c1ccccc1)N1CCCc2ccccc21)N1CCOCC1` (stereo not drawn), the inhibition was 54%.
`CC(Nc1nc(-c2ccc(F)cc2)cs1)c1nc2cc(C(F)(F)F)ccc2n1CCOCCO` (stereo not drawn) gave an inhibition of 43.3%.
`O=C(O/N=C1/CCSc2ccccc21)c1ccccc1` gave an inhibition of 17.1%.
Molecule `NC(=O)C1=C[C@H](c2ccc(Br)cc2)C[C@H](OCc2ccc(CO)cc2)O1` has an inhibition of 36.9%.
For `O=c1c2cn[nH]c2nc(SCc2ccccc2F)n1-c1ccc(Br)cc1`, the inhibition was 53.3%.
Work on `O=[N+]([O-])c1cc(-c2csc(NCCc3nc4cc(C(F)(F)F)ccc4n3CCCO)n2)ccc1Cl` yielded an inhibition of 33.1%.
`CN(c1ccccc1)S(=O)(=O)c1cccc(NC(=O)CSc2nncn2C)c1` gave an inhibition of 21.8%.
`O=C(CN1C2=NCCN2c2ccccc21)c1ccco1` gave an inhibition of 0.0631%.
`CC(C)(C)n1cnc2cc(NC(=O)c3ccccc3)ccc21` gave an inhibition of 95.9%.
